This is one part of a sample in which hits are shown more often than they occur.
TDP-43 tox inh = rescues yeast from TDP-43 toxicity; yeast TDP-43 toxicity rescue, BacTiter-Glo growth, 24 h; Potency, µM (series often up to 46.1 µM), hits mostly activators; hit rate 0.45% among 45,000; AID 1347073; active = well fitted activation curve with a large enough effect; also: nearly all actives have a fitted effect of over 55% in size
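TDP-43-expressing yeast, pregrown in raffinose, seeded at OD600 0.02 in galactose medium with compound for 24 hr at 30 deg C. Growth read by BacTiter-Glo luminescence, so rescue of toxicity appears as activation.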
Large screens that a line does not name were inactive.

COc1ccccc1C(NC(=O)C1CCN(CCOc2ccccc2)CC1)c1ccccn1 (configuration not stated)	none
COc1ccc(Nc2nc3cc(-c4ccccc4C)sc3c(=O)n2C)cc1OC	TDP-43 tox inh 20µM
COc1ccc2nc(N3CCCCC3)c(/C=C3\SC(=S)NC3=O)cc2c1	none
COc1ccccc1CNC(=O)CN(CCc1ccccc1)S(C)(=O)=O	none
O=[N+]([O-])c1cccc(/C=N/n2cnnc2)c1	none
O=C(Nc1ccc(Cl)cc1)c1csc([C@@H]2O[C@H](CO)[C@@H](O)[C@H]2O)n1	none
O=S(=O)(NCc1ccco1)c1ccc2ccccc2c1	TDP-43 tox inh 11µM
COC(=O)c1c(N)sc(C(=O)NCCc2ccccc2)c1C	none
O=S(=O)(NCc1ccco1)c1ccc(Cl)cc1Cl	none
Cc1ccc(NC(=O)Nc2ccc(F)c(Cl)c2)cc1	none
Cc1ccc(-c2noc(CN(C(=O)c3ccc4c(c3)OCO4)C(C)C)n2)cc1	none
Cc1ccc(N(CC(=O)NC2CCCC2)C(=O)CNC(=O)c2cccs2)cc1C	none
COc1ccc(Cl)cc1NC(=O)c1cc2c(=O)n3ccccc3nc2s1	none
CSc1cccc(NC(=O)CC(C)n2ccnc2)c1 (configuration not stated)	none
COc1ccc(-c2noc(CN(C(=O)C(C)Oc3ccc(C)cc3)C(C)C)n2)cc1 (configuration not stated)	TDP-43 tox inh 20µM
O=C1NC(=S)S/C1=C\c1cc2ccccc2nc1N1CCCCC1	TDP-43 tox inh 6.3µM
COc1ccc2c(c1)[nH]c1c(=O)n(CCN3CCOCC3)cnc12	none
CC(C)c1ccc(/C=C/C(=O)O)cc1	TDP-43 tox inh 6.3µM
NS(=O)(=O)c1ccc(O)c(NC(=O)c2ccc([N+](=O)[O-])cc2)c1	none
CC(C)c1ccc(/C=C/C(=O)NCCC2=CCCCC2)cc1	none
Cc1ccc(NC(=O)CCCN2C(=O)COc3ccc(C)cc32)c(Cl)c1	none
Cc1ccccc1-c1cc2nc(NCCCN(C)C)n(C)c(=O)c2s1	none
COc1cccc(C2N(Cc3ccccc3)C(=O)C2(F)F)c1OC (configuration not stated)	none
O=C(CN1CCN(CC(=O)Nc2ccccc2Cc2ccccc2)CC1)Nc1ccccc1Cl	none
CC(=O)c1ccc(C(=O)N2CCc3c([nH]c4ccccc34)C2c2cccc(C)n2)s1 (configuration not stated)	TDP-43 tox inh 13µM
O=C(COC(=O)c1ccc([N+](=O)[O-])o1)NC1CCS(=O)(=O)C1 (configuration not stated)	none
Cc1ccccc1Nc1nnc(SCC(=O)NCc2cccs2)s1	none
COc1ccc(Cc2nnc(SCC(=O)Nc3ccc(N4CCOCC4)cc3)n2C)cc1	none
CCCN(C(=O)COC(=O)c1nc2nccc(C)n2n1)C1CCS(=O)(=O)C1 (configuration not stated)	none
O=[N+]([O-])c1ccccc1S(=O)(=O)NCc1ccco1	none
S=C(Nc1ccc(Cl)cc1)c1nc2ccccc2[nH]1	TDP-43 tox inh 10µM
Cc1cccc(C2c3[nH]c4ccccc4c3CCN2Cc2ccc(C)s2)n1 (configuration not stated)	none
CC1=NNC(=O)c2ccccc2O1	none
Cc1cccc(C2c3[nH]c4ccccc4c3CCN2C(=O)Cc2n[nH]c(C)n2)n1 (configuration not stated)	none
COc1cccc(CN2CC(C(=O)N3CCN(C(C)C)CC3)CCC2=O)c1 (configuration not stated)	none
COc1ccc(CN(C(=O)c2ccco2)c2ccc(C)c(C)c2)cc1	none
CCSc1ncc(Cl)c(C(=O)Nc2c(C(=O)Nc3ccc(Cl)cc3)oc3ccccc23)n1	none
COc1cc(-c2cc(NC=O)c3ncc(-c4ccc(C(C)=O)cc4)n3c2)ccc1O	none
Cc1ccc(S(=O)(=O)N2CCN(C(=O)CSc3nccn3C)CC2)cc1	none
COc1ccc(NC(=O)Nc2c[nH]c(=O)[nH]c2=O)cc1OC	none
CNc1cnc(-c2ccccc2OC)cn1	none
Cc1nn(CC(=O)NC(C)C)c(C)c1[N+](=O)[O-]	none
N#C/C(=C\c1ccccc1)C(=O)N1CCN(c2ccccc2F)CC1	none
CC1(C(=O)NS(=O)(=O)c2cccc(Cl)c2)CCN1C(=O)c1ccccc1 (configuration not stated)	none
CCCCNC(=O)c1ccc2nc(CC)c(N(C)Cc3cccs3)n2c1	none
CCOC(=O)CSc1nc2ccccc2c(=O)n1-c1ccc(C)cn1	none
CCOc1ccc(N(CC(=O)NN=C2CCN(C)CC2)S(=O)(=O)c2ccc(Br)cc2)cc1	none
C(=N\n1cnnc1)/c1ccc(-c2ccccc2)cc1	TDP-43 tox inh 11µM
Cc1cccc(NC(=O)CSc2nnc(NC(=O)C3CC3)s2)c1C	none
COc1ccc2c(c1)[nH]c1c(Cl)ncnc12	TDP-43 tox inh 14µM
COc1ccc(Cl)cc1-c1cc(C(=O)NCc2ccc(C(F)(F)F)cc2)[nH]n1	none
O=[N+]([O-])c1cc([N+](=O)[O-])c2cc3ccccc3nc2c1	none
Cc1cccc(OCCC(=O)Nc2ccc(F)c(Cl)c2)c1	TDP-43 tox inh 13µM
CCNC(=O)Nc1ccc2c(c1)c(=O)n(C)n2Cc1ccc(Cl)cc1	none
S=C(NCc1ccc(Cl)cc1)Nc1ccccc1	TDP-43 tox inh 13µM
CC(NC(=O)/C=C/c1ccc(Br)cc1)c1ccccc1 (configuration not stated)	none
CN1CCN(/C=C2\SC(=S)NC2=O)CC1	none

Compound activity deposited in PubChem by National Center for Advancing Translational Sciences (NCATS).
